An excerpt weighted towards active compounds, which were near 19% of everything screened.
IL1B secr inh = inflammasome signaling inhibition, IL-1 beta readout; THP-1 LPS/ATP IL-1B secretion, AlphaLISA, 16 h; hits give low values; activity change, % at 57.5 µM; 4.7% of 360,000 active; AID 743279; in the data active = activity change below about -50%; inconclusive = mostly about -30% to -49%
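Secreted IL-1B measured by AlphaLISA bead assay after 16 h compound exposure of THP-1 cells; compounds (final up to 57.5 uM) added 1 h before LPS (250 ng/mL) and ATP (1.25 mM) stimulation; lower signal means less secretion.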
TDP1 cell CPT = growth inhibition of DT40 Tdp1-/-;hTDP1 cells with camptothecin (screen for TDP1 inhibitors). chicken DT40 Tdp1-/-;hTDP1 cells + 20 nM CPT, ATP luminescence, 48 h. Potency, µM (highest dose often 46.2 µM), for the others: at the top dose activity change, negative = growth inhibition, hits mostly inhibitors. 12% of 420,000 active. AID 686979; also: potency is read from the fitted curve at half-maximal effect; nearly all actives have a fitted effect of over 55% in size
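Chicken DT40 Tdp1-/- cells stably complemented with human TDP1 were seeded at 400 cells/well in medium containing 20 nM camptothecin, exposed to pin-transferred compounds, and grown at 37 °C for at least 48 hr. Viability was read as ATP luminescence.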
HT1080 IDH1KD tx = kills HT-1080 cells with IDH1 knockdown; HT-1080 IDH1 knockdown viability, ATP luminescence, 48 h; Potency, µM (doses to about 46.1 µM), without a hit: at the top dose activity, negative = toxicity, hits mostly cytotoxic; 2% of 360,000 active; AID 686971;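 also: potency is read from the fitted curve at half-maximal effect; 0% = DMSO wells and -100% = cell-free medium wells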
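IDH1KD HT-1080 cells, 750/well, RPMI + 5% FBS; compound pinned after 2 h settling; 48 h, 37 °C; CellTiter-Glo luminescence; % activity normalised to DMSO and no-cell wells; curves fitted, classed by r2 and efficacy.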
HT1080-NT tox = kills 2HG-producing HT-1080-NT fibrosarcoma cells; HT-1080-NT fibrosarcoma viability, CellTiter-Glo ATP luminescence, 48 h; Potency, µM (titrated, usually from 46.1 µM), inactives show at the highest dose activity, negative = less viability, hits mostly cytotoxic; 1.6% of 360,000 active; AID 686970;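 also: NT is the 2HG producing partner of a matched IDH1 knockdown line; potency is read from the fitted curve at half-maximal effect; 0% = DMSO-treated cells and -100% = media-only wells without cells; nearly all actives have a fitted effect of over 55% in size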
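Luminescent CellTiter-Glo readout after 48 hours of compound exposure at 37 degrees C defined viability of HT-1080-NT cells. Activity was normalized to DMSO wells and cell-free media wells; concentration-response curves were fitted and assigned curve classes.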
DT40 TDP1 no CPT = qHTS for Inhibitors of human tyrosyl-DNA phosphodiesterase 1 (TDP1): qHTS in cells in absence of CPT; DT40 Tdp1-/- hTDP1 cells, no CPT, ATP luminescence, 48 h; Potency, µM (titrated, usually from 46.2 µM), inactives show top-dose activity change, negative = growth inhibition, actives largely listed as inhibitors; 15% of 420,000 active; AID 686978, 2013; also: potency is read from the fitted curve at half-maximal effect; nearly all actives have a fitted effect of over 55% in size
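Chicken DT40 Tdp1-/- cells complemented with human TDP1, screened without camptothecin (DMSO vehicle only), 400 cells/well. Compounds pin-transferred, cells incubated at 37 °C for at least 48 hr. Growth read as ATP-dependent luminescence (CellTiter-Glo, 30 min at RT).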
* marks the source's active call; other numbers are inactive results; ? = inconclusive; / = no result shown; [ ] = another dose, or the depositor's remark. Unless noted, calls follow the shape of the dose curve; as a rule, active = well fitted curve in the direction sought with a large enough effect; inconclusive = small, poorly fitted or top-dose-only effect, or another doubt; inactive = no such curve, though single readings can be large; an effect the other way counts as inactive or inconclusive. Unless noted, % is scaled to controls: 0 for no effect and ±100 for the full control effect.

SMILES	IL1B secr inh	TDP1 cell CPT	HT1080 IDH1KD tx	HT1080-NT tox	DT40 TDP1 no CPT
O=C(c1cc(-c2ccccc2)nn1-c1ccccc1)N1CCN(S(=O)(=O)c2c(F)cccc2F)CC1	-9	13µM*	0%	2%	?
CCOc1ccc(-n2nnc3c(=O)n(CC(=O)NCc4ccco4)cnc32)cc1	0	-22%	0%	11%	0%
CCOc1cc(NC(=S)Nc2cccc(OC)c2)c(OCC)cc1NC(=O)C(C)C	-25	-23%	0%	7%	-28%
COc1ccc(C(CCN2CCOCC2)c2c(O)cc(OC)cc2OC)cc1 (stereo unspecified)	-5	?	3%	-1%	?
CC(=O)N1C[C@H]2CON(C)[C@H]2C[C@H]1c1ccc(-c2ccccc2)cc1	8	?	-2%	-5%	?
CC(=O)c1ccc(NC(=O)CSc2nc(N3CCOCC3)nc(N3CCOCC3)n2)cc1	-7	-21%	-8%	-8%	-17%
COc1ccc(C(=O)CCC(C)(C)[N+](=O)[O-])cc1OC	20	10%	2%	10%	15%
Cc1ccc2c(c1)C1(C)C(C(C)(C)N2C=O)C1(Cl)Cl (stereo unspecified)	-6	-23%	1%	-6%	10µM*
OC(c1ccccc1)(c1nc(-c2ccc(Cl)cc2)cs1)C(F)(F)F (stereo unspecified)	1	?	?	16µM*	?
O=C(CSc1nc(Nc2ccccc2)nc(N2CCOCC2)n1)Nc1ccc(Br)cc1F	0	?	1%	-1%	18µM*
CC1=C(C(=O)N2CCOCC2)CC(CC(=O)NCc2ccco2)C(=O)N1Cc1ccc(C(C)(C)C)cc1 (stereo unspecified)	-16	29µM*	-5%	-7%	21µM*
O=c1cc(-c2ccc(O)cc2)oc2cccc(O)c12	/	30µM*	/	/	30µM*
O=c1c2ccccc2nc2oc3ccccc3n12	-2	-27%	12%	-5%	-22%
CC(=O)/C=C(\C)Nc1c(C)n(C)n(-c2ccccc2)c1=O	-16	0%	0%	13%	0%
COc1ccc(OC)c(-c2csc(N(Cc3ccco3)C(=O)c3ccco3)n2)c1	5	?	?	-4%	21µM*
O=C(Nc1cc(Cl)cc(Cl)c1)c1ccc(F)c(S(=O)(=O)NCc2ccccc2Cl)c1	/	-99%	/	/	10µM*
CCN(CC)CCCNC(=O)c1[nH]c2ccccc2c1Sc1ccc(Cl)cc1	-76*	?	16µM*	21µM*	15µM*
Cc1ccc(C)c(Cn2c(C(C)O)nc3ccccc32)c1 (stereo unspecified)	12	?	-4%	-1%	?
Cc1cc(C)c(S(=O)(=O)N2CCOC23CCN(S(C)(=O)=O)CC3)c(C)c1	20	?	2%	6%	?
CC(=O)OC1CC2C(C)(C)CCC(=O)[C@@]2(C)C2CC[C@@]3(C)C(c4ccoc4)OC(=O)C4OC43[C@]12C (stereo partly specified)	/	11%	/	/	16%
COC(=O)c1cc2sc(C)cc2n1Cc1nc(-c2cccc(Br)c2)oc1C	/	0%	/	/	-29%
Cc1cc(OCC(=O)N(Cc2ccco2)C2CCS(=O)(=O)C2)cc(C)c1Cl (stereo unspecified)	-11	-27%	-19%	-5%	?
CCN(c1ccccc1)S(=O)(=O)c1cc(Br)cc2c1N(C(=O)C1CC1)CC2	/	16µM*	/	/	18µM*
CCOc1ccc(CCN2C(=S)N([C@@H](Cc3ccccc3)CN3CCC[C@@H]3CN3C(=S)NC[C@@H]3CC(C)C)C[C@@H]2Cc2ccccc2)cc1	-17	?	17%	-10%	15µM*
O=C(CNC(=O)c1ccccc1Br)N/N=C/c1ccccc1O	132	?	?	?	23µM*
SMILES	IL1B secr inh	TDP1 cell CPT	HT1080 IDH1KD tx	HT1080-NT tox	DT40 TDP1 no CPT
C/[N+]([O-])=C\c1coc2ccccc2c1=O	-6	7%	-2%	-1%	-15%
CCOC(=O)C1=C(C)NC2=C(C(=O)c3ccccc32)C1c1ccc([N+](=O)[O-])o1 (stereo unspecified)	-66*	23µM*	-5%	-27%	16µM*
O=C(CN1CCN(c2ccc(O)cc2)CC1)Nc1cc([N+](=O)[O-])ccc1Cl	-6	21µM*	10%	4%	21µM*
COc1ccc(OC)c(/C=N/Nc2nncn2/N=C/c2cc(OC)ccc2OC)c1	?	8.2µM*	15µM*	?	7.3µM*
COc1ccc(CCNC(=O)c2ccc(CNS(=O)(=O)c3cccc(Cl)c3)cc2)cc1OC	-12	?	-17%	-20%	23µM*
COc1ccc2c(CNCc3cccs3)c(C(=O)O)n(Cc3ccc(F)cc3)c2c1	/	18µM*	/	/	9.2µM*
NC(N)=N/N=C(\N=Nc1ccccc1)c1cccc2cccnc12	-13	23µM*	?	0%	21µM*
CC(=O)C1=C(O)C(=O)N(c2nccs2)C1c1ccccc1 (stereo unspecified)	13	-24%	-5%	-2%	-25%
CN(C)S(=O)(=O)c1cccc(NC(=O)CCc2nc3sc4c(c3c(=O)[nH]2)CCCC4)c1	-12	16µM*	-15%	-15%	?
CCOc1ccc(Br)cc1C(=O)N/N=C/c1ccccn1	31	?	-27%	-21%	?
O=C(NCc1ccccc1)c1onc(CSc2ccc(F)c(F)c2)c1C(=O)NCc1ccccc1	-2	?	24%	0%	-28%
O=C(NCC(c1cccs1)S(=O)(=O)c1cccs1)c1cccc(F)c1 (stereo unspecified)	/	16µM*	/	/	18µM*
O=C(Nc1cccnc1)C1Cc2c(-c3ccco3)ccnc2O1 (stereo unspecified)	-19	-29%	-1%	4%	?
O=C([C@@H]1C[C@@H](Sc2nc3ccccc3[nH]2)CN1Cc1ccc(Cl)cc1)N1CCN(c2ccccc2F)CC1	/	?	/	/	21µM*
CCCn1c(=NC(=O)c2ccco2)c(C(=O)OCC)cc2c(=O)n3ccccc3nc21	?	?	0%	18%	?
O=[N+]([O-])c1ccc(O)c(-c2nn[nH]n2)c1	7	18µM*	13%	5%	?

Compound activity (PubChem BioAssay)
